In PubChem BioAssay (EPA / NIEHS):
Inconclusive results are not listed. The source made the active and inactive calls. How the source made its calls, unless noted: active means hit-call score of the fitted dose curve at least 0.9, where 1 is the maximum; inactive means score below 0.9.

Key:
[1] = target: Paired box protein Pax-6 (Homo sapiens) (UniProt P26367); assay: ATG_Pax6_CIS: Attagene CIS-FACTORIAL HepG2 Assay for human Paired Box 6 (PAX6) (AID 2282956); conditions: HepG2 CIS-FACTORIAL PAX6 reporter transcription, RNA readout; actives raise or lower the signal
Paired box protein Pax-6 (Homo sapiens), sequence (P26367 whole entry, looked up): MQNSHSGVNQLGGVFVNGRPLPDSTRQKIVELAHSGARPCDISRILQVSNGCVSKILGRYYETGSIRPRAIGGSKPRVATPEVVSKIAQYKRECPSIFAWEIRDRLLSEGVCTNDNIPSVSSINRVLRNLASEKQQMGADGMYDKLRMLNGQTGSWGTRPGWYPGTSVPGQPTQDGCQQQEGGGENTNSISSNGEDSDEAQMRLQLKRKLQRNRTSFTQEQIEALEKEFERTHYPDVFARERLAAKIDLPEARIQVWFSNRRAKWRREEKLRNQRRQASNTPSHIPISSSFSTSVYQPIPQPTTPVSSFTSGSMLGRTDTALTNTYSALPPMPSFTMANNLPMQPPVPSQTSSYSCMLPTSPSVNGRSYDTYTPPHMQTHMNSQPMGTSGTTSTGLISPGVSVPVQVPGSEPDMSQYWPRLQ
Outline: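 HepG2 cells transiently transfected with cis-promoter-driven multiplexed reporter units sensing endogenous transcription factor activity; 24 h chemical exposure. Reporter mRNA quantified by RT-PCR, 6-FAM labelling, HpaI digestion and capillary electrophoresis; bidirectional fit versus DMSO baseline.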

[2] = ATG_PXRE_CIS: Attagene CIS-FACTORIAL HepG2 Assay for human Pregnane X Receptor Element (PXRE) (AID 2282957); conditions: HepG2 Attagene CIS-FACTORIAL PXRE reporter, mRNA; actives raise or lower the signal
Outline: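 HepG2 cells transiently transfected with cis-element-driven multiplexed reporter units; after 24 h chemical exposure, reporter mRNA measured by RT-PCR, 6-FAM labelling, HpaI digestion and capillary electrophoresis. Bidirectional fitting relative to DMSO.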

[3] = ATG_PPRE_CIS: Attagene CIS-FACTORIAL HepG2 Assay for human Peroxisome Proliferator-activated Response Element (PPRE) (AID 2282958); conditions: HepG2 PPRE cis-element reporter, Attagene transcription factor profiling; actives raise or lower the signal
Outline: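 Read-out: fluorescent reporter mRNA fragments resolved by capillary electrophoresis after RT-PCR. HepG2 cells carried transiently transfected PPRE-driven cis reporter constructs and were dosed for 24 h; gain or loss of signal fitted relative to DMSO.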

[4] = ATG_RORE_CIS: Attagene CIS-FACTORIAL HepG2 Assay for human RAR-related Orphan Receptor Element (RORE) (AID 2282959); conditions: HepG2 Attagene cis-factorial RORE reporter, mRNA; actives raise or lower the signal
Outline: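 Readout: fluorescent reporter mRNA by RT-PCR plus capillary electrophoresis, 24 h after dosing transfected HepG2 cells. Endogenous transcription factor activity on a cis promoter element is measured. Gain or loss of signal fitted against DMSO.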

[5] = ATG_Sox_CIS: Attagene CIS-FACTORIAL HepG2 Assay for human SRY-box transcription factor (SOX) (AID 2282960); conditions: HepG2 Attagene cis-factorial SOX reporter, mRNA; actives raise or lower the signal
Outline: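 Read-out: fluorescent RT-PCR products of SOX1-linked reporter transcripts resolved by capillary electrophoresis, fitted bidirectionally against DMSO. Transiently transfected HepG2 cells, 24 h after chemical exposure, endogenous transcription factor activity.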

[6] = target: Transcription factor Sp1 (Homo sapiens) (UniProt P08047); assay: ATG_Sp1_CIS: Attagene CIS-FACTORIAL HepG2 Assay for human Specificity Protein 1 (Sp1) (AID 2282961); conditions: HepG2 Sp1 cis-reporter transcription, actives raise or lower the signal
Transcription factor Sp1 (Homo sapiens), sequence (P08047 whole entry, looked up): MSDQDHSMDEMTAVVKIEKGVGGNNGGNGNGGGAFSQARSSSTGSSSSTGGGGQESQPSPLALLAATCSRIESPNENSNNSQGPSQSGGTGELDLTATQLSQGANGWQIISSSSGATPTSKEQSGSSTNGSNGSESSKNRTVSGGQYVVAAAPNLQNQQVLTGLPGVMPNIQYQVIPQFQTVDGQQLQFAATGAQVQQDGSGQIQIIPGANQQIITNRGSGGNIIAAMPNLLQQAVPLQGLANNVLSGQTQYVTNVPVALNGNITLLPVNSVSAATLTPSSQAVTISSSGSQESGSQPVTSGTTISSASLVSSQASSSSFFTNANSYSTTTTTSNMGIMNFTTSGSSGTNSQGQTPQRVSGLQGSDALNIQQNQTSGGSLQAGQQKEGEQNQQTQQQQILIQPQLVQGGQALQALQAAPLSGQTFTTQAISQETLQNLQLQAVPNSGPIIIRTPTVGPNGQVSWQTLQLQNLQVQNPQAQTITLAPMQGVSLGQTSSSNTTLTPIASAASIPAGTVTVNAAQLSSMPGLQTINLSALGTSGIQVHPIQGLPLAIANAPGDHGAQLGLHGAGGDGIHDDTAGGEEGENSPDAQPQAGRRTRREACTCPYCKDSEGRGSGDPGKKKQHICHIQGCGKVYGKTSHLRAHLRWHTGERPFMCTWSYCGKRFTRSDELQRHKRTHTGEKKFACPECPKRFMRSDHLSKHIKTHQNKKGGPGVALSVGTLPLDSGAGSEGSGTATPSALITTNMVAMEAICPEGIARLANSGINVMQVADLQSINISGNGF
Outline: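 Read-out: fluorescence of 6-FAM-labeled, HpaI-digested RT-PCR products separated by capillary electrophoresis. HepG2 cells carried transfected cis-element reporter units and were exposed to chemicals for 24 h; gain or loss of signal fitted relative to DMSO.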

[7] = ATG_SREBP_CIS: Attagene CIS-FACTORIAL HepG2 Assay for human Sterol Regulatory Element Binding (SREBP) (AID 2282962); conditions: HepG2 Attagene cis-factorial SREBP reporter, mRNA; actives raise or lower the signal
Outline: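 HepG2 cells transiently transfected with multiplexed cis-promoter reporter units sensing endogenous transcription factors; reporter mRNA measured 24 h after dosing by RT-PCR, 6-FAM labeling, HpaI digestion and capillary electrophoresis. Bidirectional fit versus DMSO.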

[8] = target: Signal transducer and activator of transcription 3 (Homo sapiens) (UniProt P40763); assay: ATG_STAT3_CIS: Attagene CIS-FACTORIAL HepG2 Assay for human Signal Transducer and Activator of Transcription 3 (STAT3) (AID 2282963); conditions: HepG2, Attagene cis-factorial STAT3 reporter transcription; actives raise or lower the signal
Signal transducer and activator of transcription 3 (Homo sapiens), sequence (P40763 whole entry, looked up): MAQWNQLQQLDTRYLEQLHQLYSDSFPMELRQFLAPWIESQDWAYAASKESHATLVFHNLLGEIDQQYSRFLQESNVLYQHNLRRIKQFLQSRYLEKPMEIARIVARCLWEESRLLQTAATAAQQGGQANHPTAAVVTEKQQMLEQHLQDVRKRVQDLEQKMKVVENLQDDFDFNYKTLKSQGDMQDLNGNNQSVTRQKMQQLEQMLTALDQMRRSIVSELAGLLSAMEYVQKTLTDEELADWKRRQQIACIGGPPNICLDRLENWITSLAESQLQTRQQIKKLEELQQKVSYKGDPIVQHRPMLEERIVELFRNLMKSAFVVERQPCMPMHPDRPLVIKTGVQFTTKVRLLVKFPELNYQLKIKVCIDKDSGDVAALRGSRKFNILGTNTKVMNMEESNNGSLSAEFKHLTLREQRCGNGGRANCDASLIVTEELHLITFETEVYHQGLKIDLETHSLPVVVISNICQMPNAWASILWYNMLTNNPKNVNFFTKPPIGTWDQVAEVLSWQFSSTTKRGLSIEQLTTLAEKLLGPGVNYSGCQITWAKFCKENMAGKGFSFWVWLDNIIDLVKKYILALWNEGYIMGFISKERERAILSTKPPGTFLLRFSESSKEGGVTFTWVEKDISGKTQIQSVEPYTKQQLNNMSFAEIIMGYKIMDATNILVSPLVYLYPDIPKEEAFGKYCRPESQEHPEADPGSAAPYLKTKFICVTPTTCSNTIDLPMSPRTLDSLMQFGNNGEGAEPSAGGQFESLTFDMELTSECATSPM
Outline: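 Transcript-level reporter assay. HepG2 transient MRTU transfection, 24 h exposure, fluorescence detection after RT-PCR and CE; DMSO baseline.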

[9] = ATG_TA_CIS: Attagene CIS-FACTORIAL HepG2 Assay for human TA Basal Promoter (AID 2282964); conditions: HepG2 Attagene CIS-factorial TA basal promoter reporter; actives raise or lower the signal
Outline: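 Background-control readout: TA basal promoter reporter mRNA, fitted in both directions relative to DMSO. Measured by RT-PCR and capillary electrophoresis 24 hours after treating HepG2 human liver cells transiently carrying multiplexed cis-regulated reporter constructs.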

[10] = ATG_TCF_b_cat_CIS: Attagene CIS-FACTORIAL HepG2 Assay for human T-Cell-Factor with beta-catenin (TCF/b-cat) (AID 2282965); conditions: HepG2 TCF/beta-catenin cis-reporter transcription, actives raise or lower the signal
Outline: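 Using capillary electrophoresis as the read-out, labelled reporter cDNA fragments from transiently transfected HepG2 were sized and quantified. Exposure lasted 24 hours; activity in either direction was referenced to DMSO.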

[11] = ATG_TAL_CIS: Attagene CIS-FACTORIAL HepG2 Assay for human TAL Basal Promoter (AID 2282966); conditions: HepG2 Attagene cis-factorial TAL promoter reporter; actives raise or lower the signal;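 further: background control endpoint measuring basal TAL promoter reporter mRNA not a specific factor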
Outline: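 HepG2 cells transiently transfected with multiplexed cis-promoter reporter units, dosed 24 h. Reporter mRNA quantified by RT-PCR, 6-FAM labelling, HpaI digestion and capillary electrophoresis; TAL basal promoter serves as background control, fitted bidirectionally versus DMSO.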

[12] = ATG_TGFb_CIS: Attagene CIS-FACTORIAL HepG2 Assay for human Transforming Growth Factor (TGF) (AID 2282967); conditions: HepG2 Attagene CIS TGFb reporter, mRNA transcription; actives raise or lower the signal
Outline: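 Endogenous TGFB1-linked transcription factor activity read as reporter mRNA via RT-PCR and capillary electrophoresis, 24 h after dosing transiently transfected HepG2 cells. Gain or loss of signal fitted relative to DMSO.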

[13] = target: Estrogen receptor (Homo sapiens) (UniProt P03372); assay: ATG_ERa_TRANS: Attagene TRANS-FACTORIAL HepG2 Assay for human Estrogen Receptor alpha (ERa) (AID 2282970; active means hit-call score of the fitted dose curve at least 0.9, where 1 is the maximum); conditions: HepG2 Attagene TRANS ERa GAL4 reporter, mRNA
Estrogen receptor (Homo sapiens), sequence (P03372 whole entry, looked up, the tested form may be a part): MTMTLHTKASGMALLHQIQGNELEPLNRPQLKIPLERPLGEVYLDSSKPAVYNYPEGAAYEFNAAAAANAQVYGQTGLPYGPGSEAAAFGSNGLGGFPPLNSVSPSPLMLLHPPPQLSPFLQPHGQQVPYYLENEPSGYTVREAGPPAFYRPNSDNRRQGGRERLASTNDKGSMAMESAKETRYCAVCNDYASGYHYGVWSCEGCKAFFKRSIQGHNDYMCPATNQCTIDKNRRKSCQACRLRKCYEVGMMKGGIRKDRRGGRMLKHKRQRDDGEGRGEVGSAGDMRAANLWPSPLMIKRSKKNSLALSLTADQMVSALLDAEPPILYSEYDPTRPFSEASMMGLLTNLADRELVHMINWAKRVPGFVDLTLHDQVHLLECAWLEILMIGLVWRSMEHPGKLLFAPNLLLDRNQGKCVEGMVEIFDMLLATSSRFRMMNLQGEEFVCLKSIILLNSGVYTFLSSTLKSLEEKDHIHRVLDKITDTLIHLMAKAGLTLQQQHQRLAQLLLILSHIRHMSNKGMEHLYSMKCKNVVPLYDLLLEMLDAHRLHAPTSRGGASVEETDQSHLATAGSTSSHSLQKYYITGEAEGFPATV
Outline: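 HepG2 cells transiently transfected with multiplexed GAL4-UAS reporter units read out chimeric NR-Gal4 activity. After 24 h compound exposure, reporter mRNA was quantified by RT-PCR, 6-FAM labeling, HpaI digestion and capillary electrophoresis, relative to DMSO.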

[14] = target: X-box-binding protein 1 (Homo sapiens) (UniProt P17861); assay: ATG_Xbp1_CIS: Attagene CIS-FACTORIAL HepG2 Assay for human X-box Binding Protein 1 (XBP1) (AID 2282972); conditions: HepG2 XBP1 cis-element reporter, Attagene multiplex; actives raise or lower the signal
X-box-binding protein 1 (Homo sapiens), sequence (P17861 whole entry, looked up): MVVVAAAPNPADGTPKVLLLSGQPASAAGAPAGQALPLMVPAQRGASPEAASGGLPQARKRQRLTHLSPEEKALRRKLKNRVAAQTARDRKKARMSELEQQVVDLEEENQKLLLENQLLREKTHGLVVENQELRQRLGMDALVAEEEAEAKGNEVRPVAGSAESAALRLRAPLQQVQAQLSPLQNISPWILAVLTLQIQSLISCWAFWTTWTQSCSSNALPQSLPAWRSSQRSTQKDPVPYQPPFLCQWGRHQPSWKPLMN
Outline: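 HepG2 cells transiently transfected with multiple cis-element reporter units report endogenous TF activity; 24 h exposure, then reporter mRNA measured by RT-PCR, 6-FAM labelling, HpaI digestion and capillary electrophoresis. Bidirectional fitting versus DMSO.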

[15] = ATG_GAL4_TRANS: Attagene TRANS-FACTORIAL HepG2 Assay for GAL4 (Internal Marker) (AID 2282976; active means hit-call score of the fitted dose curve at least 0.9, where 1 is the maximum); conditions: HepG2 Attagene TRANS GAL4 internal marker reporter
Outline: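 Background-control readout: GAL4-UAS reporter transcript in transiently transfected HepG2 cells after 24 h compound exposure. Measured by RT-PCR, 6-FAM primer extension, HpaI digest and capillary electrophoresis; gain-of-signal fit versus DMSO.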

[16] = ATG_VDRE_CIS: Attagene CIS-FACTORIAL HepG2 Assay for human Vitamin D Receptor Element (VDRE) (AID 2282968); conditions: HepG2 VDRE cis-reporter transcription, actives raise or lower the signal
Outline: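 RT-PCR/CE readout of reporter mRNA; HepG2, transient transfection, 24 h dosing; DMSO baseline; bidirectional analysis.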

[17] = target: Nuclear receptor subfamily 1 group I member 3 (Homo sapiens) (UniProt Q14994); assay: ATG_CAR_TRANS: Attagene TRANS-FACTORIAL HepG2 Assay for human Constitutive Androstane Receptor (CAR) (AID 2282969; active means hit-call score of the fitted dose curve at least 0.9, where 1 is the maximum;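 further: activators raise reporter mRNA above DMSO so AC50 marks induction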); conditions: HepG2 Attagene TRANS-FACTORIAL CAR reporter
Nuclear receptor subfamily 1 group I member 3 (Homo sapiens), sequence (Q14994 whole entry, looked up, the tested form may be a part): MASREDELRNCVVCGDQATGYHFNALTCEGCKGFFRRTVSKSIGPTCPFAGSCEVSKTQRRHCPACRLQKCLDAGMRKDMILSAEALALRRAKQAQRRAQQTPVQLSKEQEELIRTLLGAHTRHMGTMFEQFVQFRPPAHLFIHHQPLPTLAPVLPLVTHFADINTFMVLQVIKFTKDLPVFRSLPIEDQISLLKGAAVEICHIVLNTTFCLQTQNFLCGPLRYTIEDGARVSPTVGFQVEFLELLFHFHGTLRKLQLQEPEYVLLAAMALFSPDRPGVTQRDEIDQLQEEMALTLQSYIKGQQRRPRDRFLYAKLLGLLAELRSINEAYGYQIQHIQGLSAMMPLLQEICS
Outline: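 HepG2 cells transiently transfected with multiplexed GAL4-UAS reporter units expressing chimeric NR-Gal4 proteins; compound exposure 24 h. Reporter mRNA measured by RT-PCR, 6-FAM labelling, HpaI digestion and capillary electrophoresis; gain-of-signal fitted against DMSO baseline.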

[18] = target: Steroid hormone receptor ERR1 (Homo sapiens) (UniProt P11474); assay: ATG_ERRa_TRANS: Attagene TRANS-FACTORIAL HepG2 Assay for human Estrogen-Related Receptor alpha (ERRa) (AID 2282971; active means hit-call score of the fitted dose curve at least 0.9, where 1 is the maximum); conditions: HepG2 Attagene TRANS reporter, ERRa transactivation
Steroid hormone receptor ERR1 (Homo sapiens), sequence (P11474 whole entry, looked up, the tested form may be a part): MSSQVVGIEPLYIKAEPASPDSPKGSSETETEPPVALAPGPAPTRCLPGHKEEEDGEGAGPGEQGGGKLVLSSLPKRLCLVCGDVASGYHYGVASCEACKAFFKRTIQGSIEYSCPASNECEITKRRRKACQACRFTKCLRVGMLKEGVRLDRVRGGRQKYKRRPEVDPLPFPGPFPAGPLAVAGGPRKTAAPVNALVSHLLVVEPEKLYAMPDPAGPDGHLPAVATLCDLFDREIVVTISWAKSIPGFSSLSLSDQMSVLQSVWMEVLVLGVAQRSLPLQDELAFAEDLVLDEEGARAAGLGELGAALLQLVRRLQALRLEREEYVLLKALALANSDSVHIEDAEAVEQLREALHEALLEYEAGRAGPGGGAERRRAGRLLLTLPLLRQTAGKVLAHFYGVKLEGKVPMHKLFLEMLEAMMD
Outline: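 HepG2 cells transiently transfected with GAL4-UAS reporter units and chimeric NR-Gal4 constructs; after 24 hour compound incubation, reporter mRNA quantified by RT-PCR, fluorescent labelling and capillary electrophoresis, gain of signal versus DMSO.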

[19] = ATG_M_19_TRANS: Attagene TRANS-FACTORIAL HepG2 Assay for M19 Transcription Factor (Internal Marker) (AID 2282974; active means hit-call score of the fitted dose curve at least 0.9, where 1 is the maximum); conditions: HepG2 Attagene TRANS-FACTORIAL M19 internal marker reporter
Outline: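 24 h chemical exposure of transiently transfected HepG2 (MRTU library). RNA → oligo(dT) RT → PCR → 6-FAM labelling → HpaI cut → CE fluorescence. Positive-direction fit vs DMSO baseline; background internal-marker readout.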

Measured: AC50

CCOC(=O)C1=NOC(c2ccccc2)(c2ccccc2)C1
active: [2] 18.3 µM
not listed: [15] | [16] | [17] | [18] | [19]
inactive: all other assays above

CC(=O)C(C)C
not listed: [9] | [13] | [16] | [17] | [18] | [19]
inactive: all other assays above

COc1cc(C)ccc1O
not listed: [12] | [18] | [19]
inactive: all other assays above

O=S(=O)(O)c1ccc(Nc2nc(Nc3ccc(C=Cc4ccc(Nc5nc(Nc6ccc(S(=O)(=O)O)cc6)nc(N(CCO)CCO)n5)cc4S(=O)(=O)O)c(S(=O)(=O)O)c3)nc(N(CCO)CCO)n2)cc1
active: [2] 21.2 µM
not listed: [12] | [13] | [17] | [19]
inactive: all other assays above

C=Cc1cccc(C)c1
active: [2] 13.3 µM
not listed: [12] | [15] | [16] | [18]
inactive: all other assays above

CCOC(=O)/C=C\C(=O)OCC
active: [3] 7.64 µM
not listed: [9] | [15] | [17] | [19]
inactive: all other assays above

COC(=O)CC(C)CCC=C(C)C (stereo unspecified)
active: [2] 69.2 µM
not listed: [12] | [17] | [19]
inactive: all other assays above

CC(C)(O)Cc1ccccc1
not listed: [15] | [16] | [17] | [19]
inactive: all other assays above

CC/C=C\C/C=C\C/C=C\CCCCCCCC(=O)OC
active: [2] 7.37 µM | [4] 164 µM | [6] 128 µM | [10] 64.9 µM | [12] 100 µM
not listed: [9] | [13] | [17] | [18] | [19]
inactive: all other assays above

CC1=CCC2CC1C2(C)C (stereo unspecified)
active: [2] 37.2 µM
not listed: [8] | [17] | [18] | [19]
inactive: all other assays above

CC(C)c1cc(C(C)C)cc(C(C)C)c1
inactive: [3] | [4] | [11] | [12] | [14]
active: [1] 159 µM | [2] 52.1 µM | [5] 159 µM | [6] 145 µM | [7] 100 µM | [10] 169 µM | [16] 100 µM

CCCCNC(=S)NCCCC
active: [2] 38 µM
not listed: [3] | [17] | [18] | [19]
inactive: all other assays above

C/C=C/C=C/CCCCCCCO
active: [1] 76 µM | [2] 25.5 µM | [9] 100 µM | [16] 22.7 µM
not listed: [4] | [13] | [15] | [17] | [18]
inactive: all other assays above

CCCCCCCCC(CO)CCCCCC (stereo unspecified)
active: [8] 133 µM
not listed: [3] | [13] | [15] | [16] | [17] | [18] | [19]
inactive: all other assays above

CCCCCCCCCCCC(=O)N(C)CC(=O)O
active: [3] 8.09 µM | [4] 19.6 µM
not listed: [5] | [8] | [17] | [18] | [19]
inactive: all other assays above

NNS(=O)(=O)c1ccc(Oc2ccc(S(=O)(=O)NN)cc2)cc1
not listed: [4] | [13] | [16] | [17]
inactive: all other assays above

CCCCOCCOCCOC(C)=O
not listed: [5] | [12] | [17]
inactive: all other assays above

O=C(Oc1ccccc1)c1ccccc1O
not listed: [3] | [12] | [13] | [16] | [17] | [18] | [19]
inactive: all other assays above

CC(C)=CCl
not listed: [3] | [10] | [15] | [17] | [18] | [19]
inactive: all other assays above
